Where “and” joins values, the source holds several entries; their conditions need not be identical. Identical values can stand only once. Calls of active or inactive are those of the source.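 The calls were made as follows, unless noted: active = compounds whose cell count with miR-34 switched on is under 0.7 times the count with it off; inactive = the rest.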
Assays:
[1] = hESC survival regulators, cell-based (AID 493140; call rule not given here;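 also: cells exposed to compounds for four days before counting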); details: human embryonic stem cell survival screen; stronger effect = higher value
[2] = liver-stage malaria parasite growth inhibition, primary screen, cell-based, HepG2, luciferase luminescence, HepG2 viability (AID 624349; in the data active = parasite load remaining mostly below about 12%, no sharp cut-off; inactive = mostly above about 10%;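 also: 100% = mean of DMSO negative control wells on the same plate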); details: P. berghei liver stage in HepG2, luciferase luminescence, concentration not given here; parasite load remaining: stronger effect = lower value; viability: measured here: HepG2 viability without parasites
[3] = sensitizers of A549 cells to miR-34 induction, primary screen, imaging, A549 dox-inducible miR-34, nuclei and caspase counts (AID 1347080); details: A549 miR-34 inducible, Hoechst nuclei count, 48 h
[4] = inhibitors of Cryptococcus chitosan production, flow cytometry, Cibacron Brilliant Red staining (AID 1347148; call rule not given here;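 also: compound exposure lasted three days at 37 degrees C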); details: Cryptococcus neoformans chitosan, stronger effect = lower value; at 10 µM unless noted
[5] = kinase inhibitors against Plasmodium liver-stage infection, cell-based, known kinase inhibitor set, luminescence, hepatoma host viability (AID 624392; call rule not given here;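 also: infected cells incubated roughly two days before readout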); details: Plasmodium liver stage in hepatoma cells, luciferase luminescence, concentration not given here; liver cell % of control: measured here: host liver cell viability; parasite % of control: stronger effect = lower value
[6] = stronger effect = lower value, cell number ratio, induced over uninduced
[7] = measured here: relative caspase fold change +Dox/-Dox
[8] = measured here: total cells with miR-34 induction, stronger effect = lower value
[9] = measured here: total cells without miR-34 induction

SMILES: COc1ccc2c3c([nH]c2c1)[C@H]1C[C@H]2[C@H](C[C@@H](O)[C@H](OC)[C@H]2C(=O)O)CN1CC3
- survival [1]: 7.42 (inactive)
- parasite load remaining [2]: 113% (inactive)
- viability [2]: 75.4%
- fold change [3, 6]: 0.96 (inactive)
- fold change [3, 7]: 0.581
- cell count [3, 8]: 9000
- cell count [3, 9]: 9370

SMILES: CC(C)[N+]1(C)[C@@H]2CC[C@@H]1CC(OC(=O)C(CO)c1ccccc1)C2 (stereo not given in full)
- parasite load remaining [2]: 92% (inactive)
- viability [2]: 107%
- fold change [3, 6]: 0.845 (inactive)
- fold change [3, 7]: 1.32
- cell count [3, 8]: 9220
- cell count [3, 9]: 10900

SMILES: OCCN1C[C@@H](O)[C@@H](O)C(O)C1CO (stereo not given in full)
- parasite load remaining [2]: 147% (inactive) and 57.2% (inactive)
- viability [2]: 86.4% and 111%
- fold change [3, 6]: 0.903 (inactive)
- fold change [3, 7]: 5.56
- cell count [3, 8]: 12600
- cell count [3, 9]: 14000

SMILES: CCCCCCCCCCCCCCCCCCOC[C@@H](O)COP(=O)([O-])OCC[N+](C)(C)C
- survival [1]: 71.2 (inactive)
- fold change [3, 6]: 0.968 (inactive)
- fold change [3, 7]: 0.597
- cell count [3, 8]: 5980
- cell count [3, 9]: 6180

SMILES: CCCCCCCC/C=C\CCCCCCCC(=O)OCC(CO)OC(=O)CCCCCCC/C=C\CCCCCCCC (stereo not given)
- survival [1]: 88.4 (inactive)
- fold change [3, 6]: 1.01 (inactive)
- fold change [3, 7]: 1.34
- cell count [3, 8]: 5020
- cell count [3, 9]: 4970

SMILES: Clc1cnccn1
- survival [1]: 4.25 (inactive)
- parasite load remaining [2]: 81.6% (inactive)
- viability [2]: 71.5%
- fold change [3, 6]: 0.949 (inactive)
- fold change [3, 7]: 0.524
- cell count [3, 8]: 9270
- cell count [3, 9]: 9770

SMILES: CCCCCC(=O)/C=C/[C@H]1[C@H](O)CC(=O)[C@@H]1C/C=C\CCCC(=O)O
- survival [1]: 92.3 (inactive)
- fold change [3, 6]: 0.973 (inactive)
- fold change [3, 7]: 1.18
- cell count [3, 8]: 6130
- cell count [3, 9]: 6300

SMILES: CC(C)=CCC/C(C)=C/CC1=C(C)C(=O)c2ccccc2C1=O
- parasite load remaining [2]: 76.4% (inactive)
- viability [2]: 75.8%
- fold change [3, 6]: 0.983 (inactive)
- fold change [3, 7]: 0.847
- cell count [3, 8]: 6780
- cell count [3, 9]: 6900

SMILES: CCCCCCCCCCCCCCC[C@@H](O)[C@H](CO)NC(C)=O
- survival [1]: 81.5 (inactive)
- fold change [3, 6]: 1.08 (inactive)
- fold change [3, 7]: 1
- cell count [3, 8]: 5490
- cell count [3, 9]: 5090

SMILES: S=C(NC1CCCCC1)N1CCC(C2C=NC=N2)CC1 (stereo not given)
- survival [1]: 6.25 (inactive)
- parasite load remaining [2]: 49.2% (inactive)
- viability [2]: 96.4%
- fold change [3, 6]: 0.857 (inactive)
- fold change [3, 7]: 1.52
- cell count [3, 8]: 8240
- cell count [3, 9]: 9620

SMILES: CCCCCCCCCCCCCCC[C@@H](O)[C@@H](N)CO
- survival [1]: 56.7 (inactive)
- fold change [3, 6]: 0.968 (inactive)
- fold change [3, 7]: 1.46
- cell count [3, 8]: 5120
- cell count [3, 9]: 5290

SMILES: CCCCCCCCCCCCCCCCOCC(CO)OC(C)=O (stereo not given)
- survival [1]: 63.3 (inactive)
- fold change [3, 6]: 0.942 (inactive)
- fold change [3, 7]: 1.66
- cell count [3, 8]: 5510
- cell count [3, 9]: 5840

SMILES: CCC(C)[C@H]1O[C@]2(CC[C@@H]1C)C[C@@H]1C[C@@H](C/C=C(\C)[C@@H](OC3C[C@H](OC)C(O[C@H]4C[C@H](OC)[C@@H](O)[C@H](C)O4)[C@H](C)O3)[C@@H](C)/C=C/C=C3\CO[C@@H]4[C@H](O)C(C)=C[C@@H](C(=O)O1)[C@]34O)O2 (stereo not given in full)
- parasite load remaining [2]: 54.4% (inactive)
- viability [2]: 90.4%
- fold change [3, 6]: 1.04 (inactive)
- fold change [3, 7]: 1.61
- cell count [3, 8]: 4770
- cell count [3, 9]: 4580

SMILES: COc1ccc(CC(C)(N)C(=O)O)cc1OC (stereo not given)
- survival [1]: 17 (inactive)
- parasite load remaining [2]: 64.7% (inactive)
- viability [2]: 74.8%
- fold change [3, 6]: 0.962 (inactive)
- fold change [3, 7]: 0.938
- cell count [3, 8]: 9190
- cell count [3, 9]: 9550

SMILES: CC(C)CC(=O)N[C@H](C(=O)NC(C(=O)NC(CC(C)C)[C@@H](O)CC(=O)N[C@@H](C)C(=O)N[C@@H](CC(C)C)[C@@H](O)CC(=O)O)C(C)C)C(C)C (stereo not given in full)
- parasite load remaining [2]: 20.9% (inactive)
- viability [2]: 180%
- fold change [3, 6]: 0.937 (inactive)
- fold change [3, 7]: 3.28
- cell count [3, 8]: 12400
- cell count [3, 9]: 13300

SMILES: COc1c(O)c2c(=O)cc(OC)c3c4c(OC)cc(=O)c5c(O)c(OC)c(C[C@H](C)OC(=O)c6ccccc6)c(c(c1C[C@H](C)OC(=O)Oc1ccc(O)cc1)c23)c54
- fold fluorescence [4]: 6.48 [at 6.3 µM] (inactive)

SMILES: O=C(O)CNC(=O)[C@H](CS)Cc1ccccc1
- fold fluorescence [4]: 3.85 [at 197.4 µM] (inactive)

SMILES: CC[C@H](C)[C@H](N)C(=O)N[C@@H](CC(N)=O)C(=O)N[C@@H](CC(C)C)C(=O)N[C@@H](CCCCN)C(=O)N[C@@H](C)C(=O)N[C@@H](CC(C)C)C(=O)N[C@@H](C)C(=O)N[C@@H](C)C(=O)N[C@@H](CC(C)C)C(=O)N[C@@H](C)C(=O)N[C@@H](CCCCN)C(=O)N[C@@H](CCCCN)C(=O)N[C@H](C(=O)N[C@@H](CC(C)C)C(N)=O)[C@@H](C)CC
- fold fluorescence [4]: 3.8 [at 33.8 µM] (inactive)

SMILES: c1ccc(-c2[nH]ncc2-c2ccnc3ccccc23)nc1
- parasite load remaining [2]: 38% (inactive)
- viability [2]: 62.8%
- liver cell % of control [5]: 101%
- parasite % of control [5]: 63.9% (inactive)
- fold change [3, 6]: 0.893 (inactive)
- fold change [3, 7]: 0.903
- cell count [3, 8]: 4970
- cell count [3, 9]: 5570

SMILES: CCC1OC(=O)[C@H](C)C(=O)[C@H](C)[C@@H](OC2O[C@H](C)C[C@H](N(C)C)[C@H]2O)[C@](C)(OC)C[C@@H](C)C(=O)[C@H](C)[C@H]2N(CCCCn3cnc(-c4cccnc4)c3)C(=O)OC12C (stereo not given in full)
- parasite load remaining [2]: 141% (inactive) and 312% (inactive)
- viability [2]: 91.8% and 96.9%
- fold change [3, 6]: 0.904 (inactive)
- fold change [3, 7]: 2.11
- cell count [3, 8]: 11200
- cell count [3, 9]: 12400

SMILES: c1ccc2c3c([nH]c2c1)[C@H]1C2CCC([C@@H]4CCCN[C@H]24)N1CC3 (stereo not given in full)
- parasite load remaining [2]: 89.2% (inactive)
- viability [2]: 93.6%
- fold change [3, 6]: 0.865 (inactive)
- fold change [3, 7]: 1.3
- cell count [3, 8]: 7540
- cell count [3, 9]: 8710

SMILES: C[C@@](O)(C(=O)Nc1ccc(S(=O)(=O)c2ccccc2)cc1)C(F)(F)F
- fold fluorescence [4]: 5.17 [at 133.9 µM] (inactive)

SMILES: CC12CCC3c4ccc(OC(=O)c5ccccc5)cc4CCC3C1CCC2O (stereo not given)
- parasite load remaining [2]: 35.5% (inactive)
- viability [2]: 95.7%
- fold change [3, 6]: 0.833 (inactive)
- fold change [3, 7]: 2.66
- cell count [3, 8]: 9690
- cell count [3, 9]: 11600

SMILES: CCCCC[C@@H](O)CC[C@H]1[C@H](CCCCCCC(=O)O)C(=O)C[C@@H]1O
- fold fluorescence [4]: 5.11 (inactive)

SMILES: O=C(O)CCC/C=C\C[C@@H]1C(=O)C[C@H](O)[C@H]1/C=C/[C@H](O)CCc1ccccc1
- fold fluorescence [4]: 4.52 (inactive)

Reference: PubChem BioAssay
